U2OS ROS induce = raises reactive oxygen species in U2OS cancer cells; U2OS ROS induction, H2DCF-DA fluorescence; ROS induction (% of piperlongumine), % at 10 µM; 46,000 compounds, 2% hits; AID 624156; in the data active means ROS induction above about 79%, passing the limit was not always enough;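 further: 0% = DMSO vehicle median and 100% = reference compound median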
The depositor's hits bear a star. This is one part of a sample in which hits are shown more often than they occur.

SMILES	U2OS ROS induce
Cc1ccc(Nc2nnc(-c3ccc(C)c(S(=O)(=O)NCC4CCCO4)c3)c3ccccc23)cc1 (stereo unspecified)	216*
O=C(NCc1ccc2c(c1)OCO2)c1cccc2ccccc12	-7
Cc1ccc(S(=O)(=O)N(C)C[C@@H]2Oc3ccc(NS(=O)(=O)c4cccs4)cc3CC(=O)N([C@H](C)CO)C[C@H]2C)cc1	95*
C[C@H](CO)N1C[C@H](C)[C@H](CN(C)Cc2ccncc2)Oc2ccc(NC(=O)Cc3cn(C)c4ccccc34)cc2C1=O	-11
O=c1[nH]c(CSc2nnc(-c3ccccc3)n2C2CCCCC2)nc2ccccc12	3
CC1=C(c2ccc(C)cc2)S(=O)(=O)NC1=NCc1ccccn1	17
C=CCNC(=O)CCN1C(=O)COc2ccccc21	-7
O=C(Cc1cccc2ccccc12)Nc1ccc(S(=O)(=O)N2CCCC2)cc1	15
Cc1nc2c(C(=O)NCc3ccc4c(c3)OCO4)cnn2c(C)c1Cc1c(F)cccc1Cl	12
CC(=O)Nc1ccc(S(=O)(=O)NCCC(c2ccccc2)c2ccccc2)cc1	5
Cc1ccc(C)c(NC(=O)C2CCCN(C(=O)c3cnn(-c4ccccc4)c3-n3cccc3)C2)c1 (stereo unspecified)	17
COCCOC(=O)N1C(=O)[C@@]2(c3cc(C#CC4=CCCCC4)ccc31)[C@H](C(=O)N1CCc3cc(OC)c(OC)cc3C1)[C@H]1C(=O)O[C@H](c3ccccc3)[C@H](c3ccccc3)N1[C@@H]2c1ccc(O)cc1	9
C[C@H](CO)N1C[C@H](C)[C@@H](CN(C)C(=O)Nc2ccc3c(c2)OCO3)Oc2c(NS(=O)(=O)c3ccccc3)cccc2C1=O	-4
CCC1=Nc2cc(C(=O)NCCN3CCCCCC3)ccc2Sc2ccc(C)cc21	10
CC1CCC(NC(=O)c2ccc(CSc3nc4ccncc4[nH]3)cc2)CC1 (stereo unspecified)	12
Cc1cc(C)c2c(n1)sc1c(=O)n(Cc3ccccc3Cl)nnc12	81*
COCCOC(=O)N1C(=O)[C@@]2(c3cc(C#Cc4ccc(OC)cc4)ccc31)[C@H](C(=O)NC[C@H](O)c1ccccc1)[C@H]1C(=O)O[C@H](c3ccccc3)[C@H](c3ccccc3)N1[C@@H]2c1ccc(OCCO)cc1	13
COC(=O)c1ccccc1C(=O)c1ccccc1	7
Cc1ccc(Nc2nc(N)nc(CC(=O)CSc3nc4ccccc4s3)n2)cc1	27
Cc1noc(C)c1NC(=O)Nc1ccc2c(c1)C(=O)N([C@H](C)CO)C[C@@H](C)[C@H](CN(C)C(=O)Nc1c(C)noc1C)O2	105*
COc1ccc(-c2noc(CC(=O)O)c2-c2ccc(OC)cc2)cc1	2
COc1ccc(S(=O)(=O)N(C)C[C@@H]2Oc3ncc(C#Cc4ccc(OC)c(OC)c4)cc3C(=O)N([C@H](C)CO)C[C@@H]2C)cc1	62
O=C1N(CCS(=O)(=O)c2ccccc2)Cc2ccccc2[C@H]2OC(c3ccc(OCCCO)cc3)=N[C@@]12Cc1ccccc1	117*
CCOC(=O)C1CCN(C(=S)NC2Cc3ccccc3C2)CC1	2
COc1ccc([Si](C)(C)[C@H]2[C@H](CCn3cc(CCO)nn3)O[C@@]3(C(=O)N(c4ccccc4)c4ccccc43)[C@@H]2C)cc1	53
SMILES	U2OS ROS induce
Cc1cc(Cl)ccc1OCCCC(=O)NC1CCSC1=O (stereo unspecified)	-7
COc1ccc2[nH]c3c(=O)n(CCCCC(=O)Nc4ccccc4)c(=S)[nH]c3c2c1	10
C[C@@H]1CCCCO[C@H](CN(C)C(=O)Nc2ccc(F)cc2)[C@@H](C)CN([C@H](C)CO)C(=O)c2cc(NS(=O)(=O)c3cccs3)ccc2O1	5
Cc1ccc(S(=O)(=O)Nc2ccc3c(c2)C(=O)N([C@H](C)CO)C[C@H](C)[C@@H](CN(C)C(=O)Nc2ccc(C(F)(F)F)cc2)OCCCC[C@@H](C)O3)cc1	40
Nc1cc(-c2ccccc2)nn1S(=O)(=O)c1ccccc1	9
CC1CCc2nn(CC(=O)N3CCCC3)cc2C1 (stereo unspecified)	-6
CCOC(=O)c1ccc(N2C(=O)C(Oc3ccccc3)C2c2ccc(OCC)cc2)cc1 (stereo unspecified)	8
COc1ccc(CN(C)C[C@@H]2Oc3ccc(NC(=O)Cc4cn(C)c5ccccc45)cc3C(=O)N([C@@H](C)CO)C[C@H]2C)cc1	32
COc1ccc(-c2cnc3c(c2)C(=O)N([C@H](C)CO)C[C@H](C)[C@H](CN(C)Cc2cccc(C(F)(F)F)c2)O3)cc1	110*
CC1=NN(C(=O)CSc2nc3ccccc3s2)C(C)(O)C1 (stereo unspecified)	-14
CCn1c(SCC(=O)Nc2cccc(OC)c2)nnc1-c1cccc(C)c1	7
O=C1NN=C(c2ccccc2)/C1=C1\OC(c2ccccc2)=CS1	138*
CC(C)C(=O)N1CCCCCC1	-7
Cc1cc(C(=O)Nc2cccc3c2O[C@H](CN(C)Cc2ccc(-c4ccccc4)cc2)[C@H](C)CN([C@H](C)CO)C3=O)n(C)n1	16
O=C1C2CC=CCC2C(=O)N1c1ccc(Cl)cc1 (stereo unspecified)	-10
Cc1ccc(N2CCN(C(=O)Cn3nc(Cc4cccnc4)c4ccccc4c3=O)CC2C)cc1 (stereo unspecified)	14
C[C@@H]1CCCCO[C@H](CN(C)C(=O)Nc2ccc3c(c2)OCO3)[C@@H](C)CN([C@H](C)CO)C(=O)c2cc(NC(=O)Nc3ccccc3)ccc2O1	26
C[C@@H]1CCCCO[C@H](CN(C)C(=O)Nc2ccc3c(c2)OCO3)[C@@H](C)CN([C@H](C)CO)C(=O)c2cc(NC(=O)CCC(F)(F)F)ccc2O1	-6
N#Cc1ccc(CSc2nc3ncccc3c(=O)n2Cc2ccccc2)cc1	14
CC(C)NC(=O)c1ccc2c(=O)n(Cc3ccco3)c(=S)[nH]c2c1	21
C[C@@H]1CN([C@H](C)CO)C(=O)c2cc(NC(=O)C3CC3)ccc2O[C@H]1CN(C)C(=O)Nc1ccc(C(F)(F)F)cc1	1
C[C@@H]1CN([C@H](C)CO)C(=O)c2cccc(NC(=O)Nc3ccc(F)cc3)c2O[C@H]1CN(C)Cc1ccc2c(c1)OCO2	87*
COc1ccc(CN(C)C[C@H]2Oc3ccc(NC(=O)C4CC4)cc3CC(=O)N([C@@H](C)CO)C[C@@H]2C)cc1	5
C=CCC1OC(=O)CCNC(=O)C(C)N(C)C(=O)C(C(C)C)N(C)C(=O)C(C(C)CC)NC(=O)C2CCCN2C1=O (stereo unspecified)	-1
COc1ccc(Cn2c3ccccc3c3nc4ccccc4nc32)cc1	-9
SMILES	U2OS ROS induce
COc1ccc(-n2cc(C(=O)N3CCCN(Cc4ccccc4F)C3)c3ccccc3c2=O)cc1	-7
CSc1cccc(NC(=O)C2CCCN2S(=O)(=O)c2cccc3cccnc23)c1 (stereo unspecified)	-20
Cc1cccc(CN(C)C[C@@H]2Oc3ncc(-c4ccccc4)cc3C(=O)N([C@H](C)CO)C[C@@H]2C)c1	34
Cc1ccc(NC(=O)CSc2nc(C)c(C)c(=O)[nH]2)cc1	13
O=C1O[C@H](c2ccccc2)[C@H](c2ccccc2)N2[C@H]1[C@@H](C(=O)NC[C@H](O)c1ccccc1)[C@]1(C(=O)Nc3ccccc31)[C@H]2c1ccc(O)cc1	28
O=C(Nc1cc(C(=O)Nc2ccccc2O)cc(C(=O)Nc2ccccc2O)c1)c1ccccc1	97*
CC(C)(C)N1CCN(C(C)(C)C)C1=O	-6
CC(C)CNC(=S)N1CCCC1	-11
C[C@@H]1CCCCO[C@@H](CN(C)C(=O)Nc2ccc3c(c2)OCO3)[C@@H](C)CN([C@H](C)CO)C(=O)c2cc(NC(=O)NC3CCCCC3)ccc2O1	121*
Cn1cnnc1-c1cccc(NC(=O)C(c2ccccc2)c2ccccc2)c1	-24
C[C@H](CO)N1C[C@H](C)[C@H](CN(C)Cc2ccc(C(F)(F)F)cc2)Oc2c(NC(=O)Nc3ccc4c(c3)OCO4)cccc2C1=O	13
CSc1nnc(-c2ccc(Cl)cc2Cl)n1Cc1ccco1	6
O=C(Nc1ccc(C(F)(F)F)cc1)c1cnc(N2CCN(c3ccccn3)CC2)c2ccccc12	96*
COc1ccc(-n2c(SCCCN3C(=O)c4cccc5cccc(c45)C3=O)nnc2-c2ccncc2)cc1	88*

Screening data (PubChem)
